# According to PubChem BioAssay (NCATS):
# Results filed as inconclusive are left out. For part of these data: Entries with a potency or affinity are not part of this list. Active and inactive are the calls of the source.
# Experiments:
# [1] = Ebola virus entry assay, reporter ratio channel; AC50: Channel type: primary unless noted; outcome: Channel type: primary unless noted
# [2] = Ebola virus entry assay, blue channel (ratio component)
# [3] = Ebola virus entry reporter assay, green channel fluorescence
# [4] = Ebola virus entry cell assay, ratio channel
# [5] = High-throughput drug toxicity screening in the BPDCN cell line Gen2.2 (AID 1224824); details: Gen2.2 BPDCN cells; at 45.8 µM (top of the series) unless noted;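 further: cells exposed to compounds for 48 h before reading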
# Method in brief: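 Gen2.2 cells (500/well) in phenol red-free RPMI with 10% FBS were exposed to compounds for 48 h at 37 °C, 5% CO2. Viability was read by CellTiter-Glo luminescence and normalized to DMSO (100%) and 9.2 uM bortezomib (0%).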
# [6] = High-throughput drug toxicity screening in the BPDCN cell line Cal-1 (AID 1224825); details: Cal-1 BPDCN cell viability, qHTS; at 45.8 µM (top of the series) unless noted
# Method in brief: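 Cal-1 cells, 500 per well in phenol-red-free RPMI with 10% FBS, exposed to compounds for 48 hours at 37C, 5% CO2. Viability read by CellTiter-Glo luminescence; percent activity normalized to DMSO (100%) and 9.2 uM bortezomib final (0%).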
# [7] = qHTS assay for measurement of the activity of small molecule inhibitors on Zika virus induced Caspase-3 activity in human iPSC derived neural progenitor cells (hNPCs) (AID 1224857; active means well fitted curve in the direction sought with a large enough effect; an effect the other way counts as inactive or inconclusive; further: % of control where 0% means no effect; nearly all actives have a fitted effect of over 65% in size)
# Method in brief: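 After overnight (16–20 h) culture at 350 cells/well, hNPCs get compound, then ZIKV 2 FFU/cell one hour later. Six hours on, Caspase-Glo 3/7 is added and luminescence measured.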
# [8] = qHTS assay for measurement of the activity of small molecule inhibitors on Zika virus induced Caspase-3 activity in human astrocytoma cells (AID 1224859; active means well fitted curve in the direction sought with a large enough effect; an effect the other way counts as inactive or inconclusive;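 further: plate controls were ZIKV-infected untreated cells for no effect and uninfected cells for full effect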)
# Method in brief: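 Inhibition of Zika-induced caspase-3/7 activity: SNB-19 cells, 1 h compound pretreatment, ZIKV 2 FFU/cell for 6 h at 37 C, Caspase-Glo luminescence read-out.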
# [9] = qHTS Screen of the MIPE 4.0 Collection Against Ewings Sarcoma (RDES) (AID 1259252; active means well fitted curve in the direction sought with a large enough effect; an effect the other way counts as inactive or inconclusive;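 further: 100% = DMSO-treated cells and 0% = medium-only wells without cells; nearly all actives have a fitted effect of over 35% in size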)
# Method in brief: (§1)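 Log-phase cells in RPMI with 5% FBS attached for 4 h, then received compounds as a titration for 48 h at 37C, 5% CO2. Viability was read by CellTiter-Glo luminescence and normalized to DMSO and no-cell wells.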
# [10] = qHTS Screen of the MIPE 4.0 Collection Against Ewings Sarcoma (TC71) (AID 1259253; active means well fitted curve in the direction sought with a large enough effect; an effect the other way counts as inactive or inconclusive;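 further: 100% = DMSO-treated cells and 0% = medium-only wells without cells; nearly all actives have a fitted effect of over 40% in size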)
# Method in brief: as §1
# [11] = qHTS Screen of the MIPE 4.0 Collection Against Ewings Sarcoma (EW8) (AID 1259255; active means well fitted curve in the direction sought with a large enough effect; an effect the other way counts as inactive or inconclusive;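 further: 100% = DMSO-treated cells and 0% = medium-only wells without cells; nearly all actives have a fitted effect of over 35% in size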)
# Method in brief: as §1
# [12] = qHTS Screen of the MIPE 4.0 Collection Against Ewings Sarcoma (TC32) (AID 1259256; active means well fitted curve in the direction sought with a large enough effect; an effect the other way counts as inactive or inconclusive;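 further: 100% = DMSO-treated cells and 0% = medium-only wells without cells; nearly all actives have a fitted effect of over 45% in size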)
# Method in brief: as §1
# [13] = qHTS assay to identify small molecule inhibitors of chordoma cells - UCH-1 (AID 1259355; active means well fitted curve in the direction sought with a large enough effect; an effect the other way counts as inactive or inconclusive; further: on the % scale 0 is the no-effect control and ±100 the full control effect; nearly all actives have a fitted effect of over 55% in size)
# Method in brief: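 Cells (800/well) were seeded and left overnight at 37 C, 5% CO2, then treated with drugs at 15 concentrations plus a combination mix of auranofin, camptothecin, doxorubicin, rubitecan and topotecan. Viability after 48hr was read by CellTiter-Glo luminescence.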
# [14] = qHTS assay to identify small molecule inhibitors of chordoma cells - UCH-2 (AID 1259356; active means well fitted curve in the direction sought with a large enough effect; an effect the other way counts as inactive or inconclusive; further: on the % scale 0 is the no-effect control and ±100 the full control effect)
compound,measurement,setting,value
CC(O)(P(=O)(O)O)P(=O)(O)O,outcome,[1],inactive
same,outcome,[2],inactive
same,outcome,[3],inactive
same,outcome,[4],inactive
C[C@](N)(Cc1ccc(O)cc1)C(=O)O,outcome,[1],inactive
same,outcome,[2],inactive
same,outcome,[4],inactive
C[N+]1(C)CCCC(OC(=O)C(O)(c2ccccc2)c2ccccc2)C1 (stereo not given),outcome,[1],inactive
same,outcome,[2],inactive
same,outcome,[3],inactive
same,outcome,[4],inactive
Nc1ccc(C(=O)O)c(O)c1,outcome,[1],inactive
same,outcome,[2],inactive
same,outcome,[3],inactive
same,outcome,[4],inactive
Cc1noc(NS(=O)(=O)c2ccc(N)cc2)c1C,outcome,[1],inactive
same,outcome,[2],inactive
same,outcome,[3],inactive
same,outcome,[4],inactive
CN1C(C(=O)Nc2ccccn2)=C(O)c2ccccc2S1(=O)=O,outcome,[1],inactive
same,outcome,[2],inactive
same,outcome,[4],inactive
CC[C@H]1OC(=O)[C@H](C)[C@@H](O[C@H]2C[C@@](C)(OC)[C@@H](O)[C@H](C)O2)[C@H](C)[C@@H](O[C@@H]2O[C@H](C)C[C@H](N(C)C)[C@@H]2O)[C@](C)(O)C[C@@H](C)CN(C)[C@H](C)[C@@H](O)[C@]1(C)O,outcome,[1],inactive [Channel type: confirmation]
same,outcome,[2],inactive
same,outcome,[3],inactive
same,AC50,[4],2510 nM (active)
O=C(N[C@H](CO)[C@H](O)c1ccc([N+](=O)[O-])cc1)C(Cl)Cl,outcome,[1],inactive
same,outcome,[2],inactive
same,outcome,[3],inactive
same,outcome,[4],inactive
COCCCOc1ccnc(CS(=O)c2nc3ccccc3[nH]2)c1C (stereo not given),outcome,[1],inactive
same,outcome,[2],inactive
same,outcome,[3],inactive
same,outcome,[4],inactive
CC(CCc1ccc(O)cc1)NCCc1ccc(O)c(O)c1 (stereo not given),outcome,[1],inactive
same,outcome,[2],inactive
same,outcome,[3],inactive
same,outcome,[4],inactive
C[N+](C)(C)CC(O)CC(=O)[O-] (stereo not given),outcome,[1],inactive
same,outcome,[2],inactive
same,outcome,[4],inactive
CC(NC(C)(C)C)C(=O)c1cccc(Cl)c1 (stereo not given),outcome,[1],inactive
same,outcome,[2],inactive
same,outcome,[3],inactive
same,outcome,[4],inactive
same,"cell viability, % of control (lower = more cytotoxic)",[5],145%
same,viability (% of control),[6],97.9%
same,outcome,[7],inactive
same,outcome,[8],inactive
same,Potency,[9],inactive
same,Potency,[10],inactive
same,outcome,[11],inactive
same,Potency,[12],inactive
same,outcome,[13],inactive
same,outcome,[14],inactive
C[C@H](CS)C(=O)N1CCC[C@H]1C(=O)O,outcome,[1],inactive
same,outcome,[2],inactive
same,outcome,[3],inactive
same,outcome,[4],inactive
CC1COc2c(N3CCN(C)CC3)c(F)cc3c(=O)c(C(=O)O)cn1c23 (stereo not given),outcome,[1],inactive
same,outcome,[2],inactive
same,outcome,[3],inactive
same,outcome,[4],inactive
O=C1CN=C(c2ccccc2)c2cc([N+](=O)[O-])ccc2N1,outcome,[1],inactive
same,outcome,[2],inactive
same,outcome,[3],inactive
same,outcome,[4],inactive
same,outcome,[7],inactive
same,outcome,[8],inactive
same,outcome,[13],inactive
same,outcome,[14],inactive
COc1c(N2C[C@@H]3CCCN[C@@H]3C2)c(F)cc2c(=O)c(C(=O)O)cn(C3CC3)c12,outcome,[1],inactive
same,outcome,[2],inactive
same,outcome,[3],inactive
same,outcome,[4],inactive
